HTT-AS promoter = activates huntingtin-antisense promoter activity | HEK293 HTT-AS promoter firefly luciferase reporter, 24 h; response scale: percent change from vehicle, -100% = no light | 0.24% of 48,000 active | Potency, µM (series often up to 57.5 µM), inactives show at the top dose activity change, positive = activation, actives largely listed as activators | AID 1508624; further: nearly all actives have a fitted effect of over 55% in size
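Firefly luciferase signal from promoter-reporter HEK293 cells was scaled between vehicle (0%) and zero RLU (-100%). Compounds were tested at final concentrations of up to 57.5 uM over 24 h at 37 degrees C. PTC124 at 50 uM final served as control inhibitor.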
FH mod = Identification of activators of human fumarate hydratase by quantitative high-throughput screening | Fumarate hydratase, mitochondrial (Homo sapiens), P07954 | FH coupled MDH/diaphorase resazurin fluorescence, 15 min | Potency, µM (doses to about 79.9 µM), without a hit: top-dose activity change, negative = inhibition, most hits filed as inhibitors | 0.22% of 54,000 active | AID 1347055, 2019; further: on the % scale 0 is the no-effect control and ±100 the full control effect; the screen sought activators but most active calls are inhibition curves; nearly all actives have a fitted effect of over 45% in size
Target sequence (P07954 whole entry, looked up): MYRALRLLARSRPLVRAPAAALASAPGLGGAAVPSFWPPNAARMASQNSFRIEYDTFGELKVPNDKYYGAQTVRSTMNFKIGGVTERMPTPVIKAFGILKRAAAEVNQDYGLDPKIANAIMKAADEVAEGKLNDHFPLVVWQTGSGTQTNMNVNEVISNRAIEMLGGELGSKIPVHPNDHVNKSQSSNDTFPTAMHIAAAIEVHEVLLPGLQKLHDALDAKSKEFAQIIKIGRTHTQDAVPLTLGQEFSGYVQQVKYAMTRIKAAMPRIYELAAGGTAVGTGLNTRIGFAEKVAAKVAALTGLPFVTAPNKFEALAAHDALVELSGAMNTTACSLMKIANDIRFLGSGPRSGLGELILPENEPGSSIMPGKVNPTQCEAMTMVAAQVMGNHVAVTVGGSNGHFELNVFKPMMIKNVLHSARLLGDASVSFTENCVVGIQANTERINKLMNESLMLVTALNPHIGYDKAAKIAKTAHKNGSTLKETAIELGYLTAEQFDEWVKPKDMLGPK
HTT promoter inh = HTT promoter inhibition; Potency, µM (top dose mostly 57.5 µM), without a hit: at the highest dose activity change, negative = inhibition, usual class: inhibitors; HEK293 HTT promoter firefly luciferase reporter, 24 h; 0.93% of 48,000 active; further: nearly all actives have a fitted effect of over 50% in size
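HEK293 cells carrying firefly luciferase reporters were seeded at 2,500 per well in Opti-MEM and cultured for 24 h. They were then treated with compounds at up to 57.5 uM final for 24 h at 37 degrees C before Dual-Glo luminescence readout.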
Active calls of the source: *; u = inconclusive; x = not tested or not shown; ! = a repeat was not active; [ ] = another dose, or the depositor's remark. Rows were chosen to be rich in hits. Some 1.3% of all compounds tested hit in one or more screens of this group. The call rests on the fitted dose curve; in most records, active means well fitted curve in the direction sought with a large enough effect; inconclusive means small, poorly fitted or top-dose-only effect, or another doubt; inactive means no such curve, though single readings can be large; an effect the other way counts as inactive or inconclusive. Potency means the concentration at half of the fitted maximal effect.

SMILES | HTT-AS promoter | FH mod | HTT promoter inh
CC1(c2ccccc2)CC(C)(C)N(C(=O)c2cccc(Cl)c2)c2ccccc21 (stereo unspecified) | -25.6% | -18.0% | u
COc1ccc(NC(=O)CSc2nnc(-c3ccc(C)cc3)o2)cc1 | -7.0% | -21.9% | 1.0%
Oc1ccc(-c2cnc3ccc(NCc4ccco4)nn23)cc1 | x | -6.8% | x
COc1cccc(-c2nc(SCC(=O)Nc3ccc4c(c3)OCCO4)c(-c3ccccc3)[nH]2)c1 | -5.6% | 39.8µM* | u
COC1CC(=O)C23C(=O)NC(CC(C)C)C2C(C)C(C)=CC3/C=C(\C)CCC(O)C1O (stereo unspecified) | x | -1.0%[53.3 µM] | x
CC1Cc2ccccc2N1S(=O)(=O)c1nnc(NC(=O)c2cccc(F)c2)s1 (stereo unspecified) | -93.4% | -17.4% | 25.1µM*
NC1CCC(N[C@@H]2C[C@H]2c2ccccc2)CC1 (stereo partly specified) | x | 1.2% | x
CC(C)(Sc1ccc(CCN(CCCCC2CCCCC2)C(=O)NC2CCCCC2)cc1)C(=O)O | -2.8% | 25.1µM*! | -2.0%
CC(C)C1=CCC(C)(O)C(OC2OC(CO)C(O)C(O)C2O)C1 (stereo unspecified) | x | -8.0%[53.3 µM] | x
CN(C)CCN(Cc1ccccc1)C(=O)c1cc(-c2ccc(F)cc2)n2nc(C(C)(C)C)cc2n1 | x | -18.3% | x
CCN1CCN(c2ncnc3c2cnn3-c2cc(Cl)ccc2C)CC1 | -10.8% | -13.7% | -21.4%
Cc1ccccc1Nc1c(-c2c(F)cccc2Cl)nc2ccc(Br)cn12 | -2.6% | -5.4% | -23.4%
CCOc1cc(CNC(=O)CSc2n[nH]c(-c3ccccc3)n2)cc(OCC)c1OCC | -31.7% | -4.1% | -29.3%
COc1cccc(CN2CCc3nc(N4CCN(c5ncccn5)CC4)ncc3C2)c1 | -53.4% | -9.7% | 25.1µM*
O=C1CCc2cc(S(=O)(=O)Nc3ccc(F)c(Cl)c3)c(F)cc2N1 | x | 3.7% | x
O=C(COc1ccccc1)Nc1cccc(-c2cn3cccnc3n2)c1 | 14.5% | 13.3% | -0.7%
COc1ccccc1C(=O)Nc1ccc(NC(=O)c2cccs2)cc1 | -29.0% | u | u
CC=CCC(C)C(O)C1C(=O)NC(CC)C(=O)N(C)CC(=O)N(C)C(CC(C)C)C(=O)NC(C(C)C)C(=O)N(C)C(CC(C)C)C(=O)NC(C)C(=O)NC(C)C(=O)N(C)C(CC(C)C)C(=O)N(C)C(CC(C)C)C(=O)N(C)C(C(C)C)C(=O)N1C (stereo unspecified) | x | -14.3%[53.3 µM] | x
COc1ccc(C(=O)Nc2ccc(NC(=O)c3cccs3)cc2)cc1OC | -13.7% | 28.2µM*[activator] | -13.7%
CCOc1ccc(-c2nc(CSCC(=O)N3CCN(c4cccc(C(F)(F)F)c4)CC3)c(C)o2)cc1 | -51.8% | u | 15.8µM*
NC1(c2ccc(NC(=O)c3ccnc(-c4cc(C(=O)O)ccn4)c3)cc2)CC1 | x | 4.8% | x
Cc1cccc(N2CCN(C(=O)C3CCN(c4ncnc5c4nc4n5CCCCC4)CC3)CC2C)c1 (stereo unspecified) | -75.7% | -6.4% | 25.1µM*
COc1ccc(-c2nc3ccccc3o2)cc1NC(=O)COc1ccc(C)c(C)c1 | u | -6.0% | 22.7%
CC1(C)CC2C3=CCC4C5(C)CCC(OC6OC(C(=O)O)C(O)C(O)C6OC6OC(CO)C(O)C(O)C6OC6OC(CO)C(O)C(O)C6O)C(C)(CO)C5CCC4(C)C3(C)CCC2(C)C(OC2OCC(O)C(OC3OC(CO)C(O)C(O)C3O)C2O)C1O (stereo unspecified) | x | 3.9%[13.5 µM] | x
CCOC(=O)c1ccc(N2C(=O)c3n[nH]c(-c4cccs4)c3C2c2cccc(O)c2)cc1 (stereo unspecified) | -55.2% | u | u
SMILES | HTT-AS promoter | FH mod | HTT promoter inh
Cc1ccc(Cl)cc1-n1ncc2c(N3CCN(Cc4ccccc4)CC3)ncnc21 | -95.3% | u | 12.6µM*
Cc1ccc(NC(=O)C2CCCN(S(=O)(=O)c3c(C)n[nH]c3C)C2)cc1Cl (stereo unspecified) | -44.5% | -5.3% | u
CCc1ccc(CNC(=O)C2CCN(C(=O)c3ccc(-n4c(C)cc5ccccc54)s3)CC2)cc1 | -80.4% | -21.1% | u
c1ccc(N2CCN(c3ncnc4c3nc3n4CCCC3)CC2)cc1 | -64.6% | -4.3% | 12.6µM*
COc1ccc2nc(NC(=O)c3cc(=O)c4ccccc4o3)sc2c1 | 3.16µM* | -1.9% | 66.7%
CCC(C)NC(=O)CSCc1nc(-c2ccc(C)cc2)oc1C (stereo unspecified) | -18.6% | -15.6% | u
Cc1ccc(-c2cc(NC(=O)COc3ccc(Cl)c(C)c3)on2)cc1 | 32.9% | 8.2% | 1.4%
COC(=O)C1C(c2ccc(O)cc2)C(C(=O)O)C1c1ccc(O)cc1 (stereo unspecified) | x | 30.6%[53.3 µM] | x

Assay outcomes (PubChem)
